Among the data in PubChem BioAssay (NCI) are growth values, retold here.

Compounds without any hit were thinned out: in the full panel of roughly 83,000, 20% have a hit.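 Plates (96-well) were seeded with cells, treated with compound at one concentration, and incubated for 48 hours before percent growth was determined.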 A number with no mark means an inactive call. Calls of active or inactive are those of the source. Rule for the calls: active = growth percent below 10; inactive = the rest.

Holding throughout (assay): NCI-60 one-dose screen, 48 h (100 = growth as untreated, 0 = no growth, -100 = all killed)
Conditions in all cases: 10 µM unless noted

In experiment [1] the test system is HCT-15 colon.
Experiment [2] concerns HT29 colon.
Experiment [3] relates to SNB-75 CNS.
The subject of experiment [4] is SNB-19 CNS.
The test system of experiment [5] is U251 CNS.
The subject of experiment [6] is PC-3 prostate.
The subject of experiment [7] is SK-MEL-5 melanoma.
The subject of experiment [8] is UACC-62 melanoma.
The subject of experiment [9] is LOX IMVI melanoma.
Experiment [10] deals with SK-MEL-28 melanoma.
Experiment [11] deals with SK-MEL-2 melanoma.
The subject of experiment [12] is EKVX NSCLC.
Experiment [13] concerns SN12C renal.
The test system of experiment [14] is UO-31 renal.
Experiment [15] has as its system TK-10 renal.
The test system of experiment [16] is ACHN renal.
In experiment [17] the test system is A498 renal.
Experiment [18] has as its system CCRF-CEM leukemia.
Experiment [19] relates to MOLT-4 leukemia.
Experiment [20] has as its system CAKI-1 renal.

On to `COc1ccc2c(c1)OC13Oc4cc(OC)ccc4C=C1CCCC3=C2`, for which the growth in experiment [1] was 12.8%; in experiment [2], 8.16% (active); in experiment [3] it was 74.6%; in experiment [4] it was 54.7%; in [5] it was 35%; in experiment [6], 23.6%. The growth was 40.3% in experiment [7]; 14.8% in experiment [8]; -32.1% (active) in experiment [9]; 63% in experiment [10]; 15.7% in [11]; 39.7% in experiment [12]. Also, the growth in experiment [13] was 44.1%; in experiment [14], 36.3%; in experiment [15] it was 47%; in experiment [16] it was 25.3%; in experiment [17] it was 69.8%; in experiment [18], 5.97% (active). Further, the growth in experiment [19] was -3.56% (active).

Regarding `CC(=O)N1c2ccccc2NC2=C(C(=O)N(C)C2(C)C)C1C` (configuration not stated), the growth in [1] is 93.8%; in experiment [2] it was 25.2%; in experiment [3], -3.29% (active); in experiment [4] it was 39.9%; in experiment [5] it was 18.1%; in experiment [6], 36.4%. Also, the growth was 27.5% in [7]; 32.3% in experiment [8]; 37.5% in experiment [9]; 56% in experiment [10]; 8.92% (active) in experiment [11]; 61.5% in experiment [12]. The growth in [13] is 40.7%; in experiment [14] it was 82%; in [15], 87.1%; in experiment [16], 97%; in experiment [20], 71.9%; in [19] it was 33.3%.

`Cc1ccc(-c2csc(/N=C3\C(=O)Nc4ccccc43)n2)cc1`: the growth in [1] is 32%; in experiment [2], -8.75% (active); in experiment [3], 55.5%; in experiment [4], 22.8%; in [5], -47.5% (active); in experiment [6], 2.72% (active). Besides, the growth in experiment [7] is -20.2% (active); in experiment [8] it was 0.615% (active); in experiment [9], -0.0538% (active); in experiment [10], 13.7%; in experiment [11], -51.2% (active); in experiment [12], 33.6%. The growth in [13] was 23.4%; in [14] it was 42%; in experiment [15], 8.33% (active); in [16], 36.7%; in [17], 5.79% (active); in experiment [18], 6.64% (active). Moreover, the growth in experiment [19] was -19.5% (active).

Turning to `CSc1nc(O)c(-c2ccccc2)c(=O)[nH]1`, the growth in experiment [1] was 102%; in [2] it was 99.9%; in [3], 97.1%; in experiment [4], 100%; in experiment [5], 101%; in experiment [6], 96.9%. Also, the growth is 101% in [7]; 93.1% in experiment [8]; 101% in experiment [9]; 101% in experiment [10]; 103% in experiment [11]; 94.6% in [12]. Further, the growth is 96.9% in experiment [13]; 92% in experiment [14]; 97% in experiment [15]; 93.3% in experiment [16]; 93.6% in experiment [20]; 97% in experiment [19].

With `CC(C)Cc1ccc(C(C)C(=O)NCc2c[nH]c3ccc(Cl)cc23)cc1` (configuration not stated), the growth in experiment [1] is 91.2%; in [2], 111%; in experiment [3], 102%; in experiment [4], 96.2%; in experiment [5], 91.8%; in experiment [6], 66.2%. The growth in [7] is 85.4%; in experiment [8], 66.6%; in [9], 96%; in [10], 94.6%; in experiment [11], 92%; in experiment [12], 85.9%. For the same molecule, the growth was 94% in experiment [13]; 65.4% in experiment [14]; 107% in experiment [15]; 86.6% in experiment [16]; 81.7% in experiment [20]; 65.6% in experiment [19].

In the case of `CCCCCCCC(=O)Nc1nc2[nH]c(CN3CCN(Cc4cccc(I)c4)CC3)c(CN3CCN(Cc4cccc(I)c4)CC3)c2c(=O)[nH]1`, the growth was -91.5% (active) in [1]; -69.8% (active) in [2]; -73.2% (active) in experiment [3]; -87.5% (active) in [4]; -94.6% (active) in [5]; -45.7% (active) in experiment [6]. Also, the growth in experiment [7] was 2.56% (active); in experiment [8], -98.1% (active); in experiment [9], -96.6% (active); in experiment [10], -78.1% (active); in [11] it was -34% (active); in [12], -44.5% (active). In addition, the growth was -87.3% (active) in experiment [13]; -99.9% (active) in experiment [14]; -91.9% (active) in experiment [15]; -98.9% (active) in experiment [16]; 45.5% in experiment [17]; 1.17% (active) in experiment [18]. In experiment [19], the growth is -36% (active).

As for `Nc1c(C(=O)Nc2cccc3ccncc23)sc2nc3c(cc12)C(=O)CCC3`, the growth in [1] is 35.1%; in [2] it was 18.2%; in experiment [3], 9.48% (active); in experiment [4], 32.9%; in experiment [5], 48.3%; in experiment [6], 52.9%. The growth in [7] is 3.47% (active); in experiment [8], 28.9%; in experiment [9] it was 46.2%; in [10], 55.8%; in [11], 25.1%; in experiment [12] it was 62.1%. The growth in experiment [13] is 54.5%; in experiment [14] it was 57.7%; in experiment [15], 68.2%; in experiment [16] it was 51.2%; in [20], 37.7%; in experiment [19], 85.2%.

With `COc1cccc(C(Cc2ccccc2)Nc2ccccc2)c1OC` (configuration not stated), the growth was 91.3% in [1]; 73% in [2]; 90.1% in experiment [3]; 104% in experiment [4]; 89.8% in [5]; 83.2% in experiment [6]. In addition, the growth in experiment [7] is 97.1%; in experiment [8], 88.7%; in [9], 98.1%; in experiment [10], 107%; in [11], 83%; in [12] it was 96.1%. Also, the growth in experiment [13] was 103%; in experiment [14], 85.4%; in experiment [15] it was 96.7%; in [16] it was 106%; in experiment [17] it was 90%; in [18] it was 87.5%. The growth in experiment [19] was 78.6%.

Consider `C=C1C(=O)O[C@H]2[C@H]1CC/C(COC(=O)CCCCCC(=O)OC/C1=C/CC[C@@]3(C)O[C@H]3[C@H]3OC(=O)C(=C)[C@@H]3CC1)=C\CC[C@@]1(C)O[C@@H]21`, for which the growth in experiment [1] is 0.552% (active); in experiment [2] it was 3.42% (active); in experiment [3], 46.5%; in [4], 62.4%; in experiment [5], 47.8%; in [6], 29.8%. The growth in experiment [7] was 26.3%; in [8], 8.53% (active); in experiment [9], -53.5% (active); in experiment [10], 18.5%; in experiment [11], 55.7%; in [12] it was 19.9%. Moreover, the growth in [13] is 0.951% (active); in experiment [14] it was -32.1% (active); in experiment [15] it was 7.18% (active); in experiment [16] it was -25.7% (active); in [17], 90.5%; in experiment [18], 4.16% (active). Besides, the growth in [19] was 0.768% (active).
